Experimental data as given in PubChem BioAssay (NCATS).
Results filed as inconclusive are left out. Unmarked numbers belong to inactive results. The source made the active and inactive calls. Calls come from the whole dose curve; as a rule, active = well fitted inhibition curve with a large enough effect; inconclusive = small, poorly fitted or top-dose-only effect; inactive = flat fitted curve, though single readings scatter.

What follows are compounds tested on CP192 (assay: qHTS profiling for inhibitors of Plasmodium falciparum proliferation (AID 504749; note: nearly all actives have a fitted effect of over 60% in size;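 for activity, negative = inhibition: 0% = DMSO vehicle and full inhibition = artemisinin control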)). Conditions: P. falciparum in erythrocytes, SYBR Green DNA, 72 h; series mostly up to 28.7 µM; activity, negative = inhibition: at the top concentration.
Method in brief: (§1)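 Fluorescence of SYBR Green-bound parasite DNA, read at 485/535 nm, served as the growth measure. Infected erythrocytes were cultured with compound 72 h; artemisinin (0.29 uM) and DMSO wells defined the normalization range.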
Potency is the fitted concentration of half-maximal effect.

Question: With Nc1[nH]c(=O)ncc1F as the compound, how does the “activity, negative = inhibition” value read?
Answer: -0.46% [at 12.8 µM]

Question: With Nc1nc(N)c2nc(CNc3ccc(C(=O)NC(CCC(=O)O)C(=O)O)cc3)cnc2n1 (centres undefined) as the compound, how does the “activity, negative = inhibition” value read?
Answer: 0.0888%

Question: How did the “activity, negative = inhibition” value turn out when COC(=O)Nc1nc2ccc(C(=O)c3ccccc3)cc2[nH]1 was run?
Answer: -22% [at 12.8 µM]

Question: Nc1nc(N)nc(-c2cc(Cl)ccc2Cl)n1 was tested. Which “activity, negative = inhibition” value did it give?
Answer: -18.9%

Question: For CC(C)(Sc1cc(C(C)(C)C)c(O)c(C(C)(C)C)c1)Sc1cc(C(C)(C)C)c(O)c(C(C)(C)C)c1, which “activity, negative = inhibition” value is on record?
Answer: -0.753% [at 12.8 µM]

Question: Which “activity, negative = inhibition” value does the source give for COc1ccc(-c2ccc3cc(C(=O)O)ccc3c2)cc1C12CC3CC(CC(C3)C1)C2 here?
Answer: -0.199%

Question: Which “activity, negative = inhibition” value does the source give for NCCCC(O)(P(=O)(O)O)P(=O)(O)O here?
Answer: -13.7%

Question: With CCc1cc(C(N)=S)ccn1 as the compound, how does the “activity, negative = inhibition” value read?
Answer: 0.0933%

What follows are compounds tested on CP194 in the same assay as above. Conditions: P. falciparum in erythrocytes, SYBR Green DNA, 72 h; series mostly up to 28.7 µM; activity, negative = inhibition: at the top concentration.
Method in brief: as §1

Question: How did the Potency turn out when C[C@@H](NCCCc1cccc(C(F)(F)F)c1)c1cccc2ccccc12 was run?
Answer: 13.5 µM (active)

Question: For COc1cc(NCc2ccc3nc(N)nc(N)c3c2C)cc(OC)c1OC, which Potency is on record?
Answer: 2.69 µM (active)

Question: With NC(N)=NC(N)=NCCc1ccccc1 as the compound, how does the Potency read?
Answer: inactive

Question: Which “activity, negative = inhibition” value does the source give for N[C@@H](Cc1ccc(O)c(O)c1)C(=O)O here?
Answer: 4.17%

Question: For CNNCc1ccc(C(=O)NC(C)C)cc1, which “activity, negative = inhibition” value is on record?
Answer: 3.65%

Question: OC(Cn1cncn1)(Cn1cncn1)c1ccc(F)cc1F was tested. Which “activity, negative = inhibition” value did it give?
Answer: -1.03%

Question: For CCOC(=O)c1ccc(C#Cc2ccc3c(c2)C(C)(C)CCS3)nc1, which “activity, negative = inhibition” value is on record?
Answer: -13.4%

Question: O=c1cc(O)c(Cl)c[nH]1 was tested. Which “activity, negative = inhibition” value did it give?
Answer: 1.05%

Question: How did the Potency turn out when C1CCC(C(CC2CCCCN2)C2CCCCC2)CC1 (centres undefined) was run?
Answer: 15.1 µM (active)

Question: How did the “activity, negative = inhibition” value turn out when CCn1cc(C(=O)O)c(=O)c2cc(F)c(N3CCN(C)CC3)cc21 was run?
Answer: -12.5%

Question: With CC(C)NCC(O)c1ccc(NS(C)(=O)=O)cc1 (centres undefined) as the compound, how does the Potency read?
Answer: inactive

Question: With Cc1cccc(N(C)C(=S)Oc2ccc3ccccc3c2)c1 as the compound, how does the “activity, negative = inhibition” value read?
Answer: -4.17% [at 12.8 µM]

Question: With CC(=O)Oc1ccccc1C(=O)Nc1ncc([N+](=O)[O-])s1 as the compound, how does the “activity, negative = inhibition” value read?
Answer: 1.3%

Question: With CC[C@H](C)C(=O)O[C@H]1C[C@@H](C)C=C2C=C[C@H](C)[C@H](CC[C@@H]3C[C@@H](O)CC(=O)O3)[C@H]21 as the compound, how does the “activity, negative = inhibition” value read?
Answer: -0.164%

Question: CC(C)OC(=O)C(C(=O)OC(C)C)=C1SC=CS1 was tested. Which “activity, negative = inhibition” value did it give?
Answer: -0.769%

Question: O=S(=O)(O)CCS was tested. Which “activity, negative = inhibition” value did it give?
Answer: 7.44%

Question: How did the “activity, negative = inhibition” value turn out when Cc1nnc(NS(=O)(=O)c2ccc(N)cc2)s1 was run?
Answer: -1.09%

Question: Which “activity, negative = inhibition” value does the source give for CNC1CCCN(c2c(F)cc3c(=O)c(C(=O)O)cn(C4CC4)c3c2OC)C1 (centres undefined) here?
Answer: -2.64%

Question: Which “activity, negative = inhibition” value does the source give for S=P(N1CC1)(N1CC1)N1CC1 here?
Answer: 1.19%

Question: Which Potency does the source give for N=C(N)c1ccc(OCCCCCOc2ccc(C(=N)N)cc2)cc1 here?
Answer: 0.849 µM (active)

Question: With CCCc1nc(C)c2c(=O)[nH]c(-c3cc(S(=O)(=O)N4CCN(CC)CC4)ccc3OCC)nn12 as the compound, how does the “activity, negative = inhibition” value read?
Answer: -0.381%

Question: For CC1=CC(=O)c2ccccc2C1=O, which “activity, negative = inhibition” value is on record?
Answer: -7.72%

Question: Nc1[nH]c(=O)ncc1F was tested. Which “activity, negative = inhibition” value did it give?
Answer: 2.85% [at 12.8 µM]

Question: For Nc1nc(N)c2nc(CNc3ccc(C(=O)NC(CCC(=O)O)C(=O)O)cc3)cnc2n1 (centres undefined), which “activity, negative = inhibition” value is on record?
Answer: -2.2%

Question: For COC(=O)Nc1nc2ccc(C(=O)c3ccccc3)cc2[nH]1, which “activity, negative = inhibition” value is on record?
Answer: -14.7% [at 12.8 µM]

Question: Nc1nc(N)nc(-c2cc(Cl)ccc2Cl)n1 was tested. Which “activity, negative = inhibition” value did it give?
Answer: -4.77%

Question: With CC(C)(Sc1cc(C(C)(C)C)c(O)c(C(C)(C)C)c1)Sc1cc(C(C)(C)C)c(O)c(C(C)(C)C)c1 as the compound, how does the “activity, negative = inhibition” value read?
Answer: 3.66% [at 12.8 µM]

Question: COc1ccc(-c2ccc3cc(C(=O)O)ccc3c2)cc1C12CC3CC(CC(C3)C1)C2 was tested. Which “activity, negative = inhibition” value did it give?
Answer: 1.48%

Question: Which “activity, negative = inhibition” value does the source give for NCCCC(O)(P(=O)(O)O)P(=O)(O)O here?
Answer: 0.648%

Question: How did the “activity, negative = inhibition” value turn out when COC(=O)Nc1nc2ccc(Sc3ccccc3)cc2[nH]1 was run?
Answer: -3.04% [at 12.8 µM]

Question: CCc1cc(C(N)=S)ccn1 was tested. Which “activity, negative = inhibition” value did it give?
Answer: 0.0923%
